# Values joined by “and” are separate entries in the source; they are usually repeats but may differ in a detail not shown here. Identical values can stand only once. Counter-ions that a name gives are not always drawn.
# Experiments:
# Test in all cases: cell viability relative to vehicle control; higher = less cytotoxic
# Conditions in all cases: 10 µM
# [1] = test system: K562
# Summary of the method: (§1)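 Mutant clones made by CRISPR editing and their isogenic wild-type counterparts, from four leukaemia lines, were exposed to a single 10 µM dose of each library compound for 48 h. The supernatant was then removed and CellTiter-Glo luminescence was read. Viability was reported as percent of the on-plate vehicle control.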
# [2] = test system: MARIMO
# Summary of the method: as §1
# [3] = test system: MOLM14
# Summary of the method: as §1
# [4] = test system: OCI-AML2
# Summary of the method: as §1
Compound,cell viability ([1]; SRSF2 genotype: SRSF2 P95H/wt),cell viability ([1]; SRSF2 genotype: SRSF2 wt/wt) [%],cell viability ([2]; SRSF2 genotype: SRSF2 P95H/wt) [%],cell viability ([2]; SRSF2 genotype: SRSF2 wt/wt) [%],cell viability ([3]; SRSF2 genotype: SRSF2 P95H/wt) [%],cell viability ([3]; SRSF2 genotype: SRSF2 wt/wt) [%],cell viability ([4]; SRSF2 genotype: P95H/wt) [%],cell viability ([4]; SRSF2 genotype: wt/wt) [%]
COC(=O)C1=C(C)NC(C)=C(C(=O)OC(C)C)C1c1cccc2nonc12 (centres undefined) [Isradipine (Dynacirc)],95.3% and 96.5%,97.3,99.4,103,101,100,93.2,99.5
COc1cc2c(cc1O)CC[n+]1cc3c(OC)c(OC)ccc3cc1-2 [Jatrorrhizine chloride],84.4% and 88.5%,90.3,92.6,92.9,97.6,90.5,93.5,91.4
CC[C@@H]1[C@H]2CCCCN3[C@H]2[C@H](C[C@H]3[C@@H]2C[C@H](C)C(=O)O2)[C@@H]2[C@H]1OC(=O)[C@H]2C [Tuberostemonine],84.4% and 95%,88.8,83.6,89.3,64,97.8,107,100
CNC(=O)CN1CCC(Oc2cc3c(Nc4cccc(Cl)c4F)ncnc3cc2OC)CC1,85.2% and 96%,91.9,93.6,100,79.5,93.1,73.8,79.5
CCCCCCC=CCCCCCCCc1cccc(O)c1C(=O)O [Ginkgolic Acid],103% and 101%,104,108,110,109,107,100,106
O=[N+]([O-])c1ccc(Nc2ccccc2-c2ccccc2)c2nonc12,104% and 97.4%,95.7,96.7,109,94.2,95.2,103,107
CC(=O)OC1CC2CCC1(C)C2(C)C (centres undefined) [Bornyl acetate],109% and 107%,114,107,107,98.8,104,110,107
CCCCCOC(=O)Nc1nc(=O)n([C@@H]2O[C@H](C)[C@@H](O)[C@H]2O)cc1F [Capecitabine (Xeloda)],102% and 99.8%,104,99.7,108,101,101,92.8,99.2
CC(C)(OCc1nn(Cc2ccccc2)c2ccccc12)C(=O)O [Bindarit],102% and 106%,112,108,103,101,106,118,107
c1ccc2c(CCNc3ccc(Nc4ccncc4)cc3)c[nH]c2c1,28.3% and 44.5%,46,21.3,44.4,0.51,0.5,0.66,2
CCN(CC)CCOc1ccc(C(=C(Cl)c2ccccc2)c2ccccc2)cc1 [Clomifene citrate (Serophene)],37.2% and 36.3%,62.6,57.2,61.7,50.8,60.9,54.5,52.3
CC1(C)OC[C@@H](COC(=O)CCc2ccc(OC[C@@H](O)CNCCNC(=O)N3CCOCC3)cc2)O1 [Landiolol hydrochloride],93.9% and 87.6%,101,97.6,92.6,97.6,98.2,98.3,102
Cc1cn(-c2cc(NC(=O)c3ccc(C)c(Nc4nccc(-c5cnccn5)n4)c3)cc(C(F)(F)F)c2)cn1 [Radotinib],22.3% and 38.7%,22.1,107,111,104,100,103,104
CCNC(=O)c1[nH]nc(-c2cc(Cl)c(O)cc2O)c1-c1ccc(OC)cc1,19.1% and 31.3%,23.6,33.6,28.2,2.11,1.17,12.6,19.3
COc1ccc(NS(=O)(=O)c2sc3ccc(Cl)cc3c2C)cc1N1CCNCC1,99.5% and 98.2%,104,100,99.2,96.4,106,87.9,78
O=C(O)c1cc(=O)c2c(OCC(O)COc3cccc4oc(C(=O)O)cc(=O)c34)cccc2o1 [Disodium Cromoglycate],93.6%,95,94.8,98.5,94,94.4,92.8,99
CCCCNc1ccc(C(=O)OCCN(C)C)cc1 [Tetracaine hydrochloride (Pontocaine)],99.3% and 87.2%,90.7,93.4,105,92.2,96.2,94,98.4
O=C(NC[C@H]1CN(c2ccc(N3CCOCC3=O)cc2)C(=O)O1)c1ccc(Cl)s1 [Rivaroxaban (Xarelto)],87.3% and 85.4%,92.3,92.5,91.3,96.8,97.1,90.8,85.8
COc1ccc(Cl)cc1NC(=O)Nc1cc(C)nc2ccccc12,81.3% and 91.2%,87,98.8,99.1,87.6,90.1,82.7,74.1
COc1nccc(-c2c(-c3ccc(F)cc3)ncn2C2CCC(O)CC2)n1 (centres undefined),96.5% and 98.5%,89.3,98.3,110,107,107,107,107
CNC(CC(=O)O)C(=O)O [NMDA (N-Methyl-D-aspartic acid)],102% and 94.2%,99.7,101,99.5,100,99,94.4,107
Cn1cc(-c2cnn3c(N)c(Br)c([C@@H]4CCCNC4)nc23)cn1,42.2% and 58.8%,25.3,50.4,61.6,12.8,7.07,9.84,11.1

Compound,cell viability ([1]; SRSF2 genotype: SRSF2 P95H/wt),cell viability ([1]; SRSF2 genotype: SRSF2 wt/wt) [%],cell viability ([2]; SRSF2 genotype: SRSF2 P95H/wt) [%],cell viability ([2]; SRSF2 genotype: SRSF2 wt/wt) [%],cell viability ([3]; SRSF2 genotype: SRSF2 P95H/wt) [%],cell viability ([3]; SRSF2 genotype: SRSF2 wt/wt) [%],cell viability ([4]; SRSF2 genotype: P95H/wt) [%],cell viability ([4]; SRSF2 genotype: wt/wt) [%]
O=C(O)CNC(=O)c1nc(Cl)c2ccccc2c1O,84.7% and 85.9%,81.2,80.5,91.2,80.2,89.1,95.8,89.8
O=C(/C=C/c1cncc(F)c1)c1c(-c2ccccc2)c2cc(Cl)ccc2[nH]c1=O,6.82% and 5.38%,2.2,3.3,0.38,0.08,0.04,0.13,0.16
CCCCCCNC(=O)Nc1ccc(S(=O)(=O)Nc2ccc(CCNC[C@H](O)COc3ccc(O)cc3)cc2)cc1,72.8% and 83.3%,82.8,89.2,91.4,75.5,75.4,74.2,71
C[C@]12CCC(=O)C=C1[C@@H]1C[C@@H]1[C@H]1[C@@H]3[C@@H]4C[C@@H]4[C@@]4(CCC(=O)O4)[C@@]3(C)CC[C@@H]12 [Drospirenone],83.3% and 90.5%,83.3,82,91.8,83.8,89.2,101,92.7
CC(C)C(C(=O)O)N1C(=O)C(=Cc2ccc(Br)cc2)SC1=S (centres undefined),105%,102,98.4,105,100,100,102,109
NS(=O)(=O)c1cc2c(cc1Cl)N=CNS2(=O)=O [Chlorothiazide],100% and 94%,94.5,98,105,102,97.8,93.7,109
COc1cc2c(NC3CCN(C(C)C)CC3)nc(C3CCCCC3)nc2cc1OCCCN1CCCC1,5.7% and 1.99%,3.43,1.5,1.11,0.34,0.42,0.27,0.2
CCN=C1N[C@@H]2[C@@H](O)[C@H](O)[C@@H](CO)O[C@@H]2S1 [Thiamet G],99.9% and 104%,101,103,106,92.8,99.8,101,107
Nc1nc2ccc(OC(F)(F)F)cc2s1 [Riluzole (Rilutek)],94.3% and 96.3%,88.4,94,90.6,81.8,98.6,103,94.8
O=c1cc(-c2ccccc2)oc2cc(O)cc(O)c12 [Chrysin],100% and 104%,105,93,107,81.1,93.7,86.7,75.3
Nc1nnc(-c2cccc(Cl)c2Cl)c(N)n1 [Lamotrigine],95.7% and 94.8%,95,94.7,107,102,103,101,98.3
CNC(=O)c1cc(COc2nnc(Nc3ccc(Cl)cc3)c3ccoc23)ccn1 [Telatinib (BAY 57-9352)],94.6% and 90.8%,98.7,106,106,108,97.3,90.6,99.5
CC1CCN(CC[C@H]2CCCN2S(=O)(=O)c2cccc(O)c2)CC1,101%,95,97.8,106,96.5,103,92.9,98.7
C#C[C@]1(O)CC[C@H]2[C@@H]3CCC4=CC(=O)CC[C@@H]4[C@H]3CC[C@@]21C [Norethindrone (Norethisterone)],103% and 101%,100,101,116,98.3,106,107,111
CCn1c2ccccc2c2cc(Nc3ccnc(NCCCN4CCOCC4)n3)ccc21,4.34% and 6.16%,6.8,19.1,24.9,2.38,0.71,0.41,1.05
Nc1nc2c(ncn2COC(CO)CO)c(=O)[nH]1 [Ganciclovir],105% and 99.9%,106,100,108,112,104,91.1,104
NC(N)=N/N=C/c1c(Cl)cccc1Cl [Guanabenz (WY-8678) Acetate],81.4% and 86.5%,84,83.3,83.3,84.1,86.5,89.6,88.1
NC(=O)c1nc(F)cnc1O [Favipiravir (T-705)],98.6% and 95.8%,95.8,91.7,92.5,89.8,94.8,100,93.2
CC(=CCNc1ncnc2c1ncn2C1OC(CO)C(O)C1O)CO (stereo not drawn) [trans-Zeatin-riboside],107% and 105%,108,99.7,110,104,105,116,117
CN(C)C(=O)[C@H](O)[C@H](Cc1ccccc1)NC(=O)c1cc2cc(Cl)ccc2[nH]1,92.2% and 98.4%,98,95.3,98.2,88.9,104,90,84.7
COc1cc(OC)c(C(=O)CCCN2CCCC2)c(OC)c1 [Buflomedil HCl],93.2% and 114%,108,100,102,112,106,113,101

# — the supplement of paper PMC10981050
